GLP-1R inv ag – inverse agonists of human GLP-1 receptor | HEK293 GLP-1R CRE-luciferase, luminescence, 24 h; GLP-1R form is constitutively active | Potency, µM (titrated, usually from 38.3 µM), hits mostly inhibitors | P43220 | 410,000 compounds, 1.6% hits | AID 624417; also: nearly all actives have a fitted effect of over 55% in size
Target sequence (P43220 whole entry, looked up): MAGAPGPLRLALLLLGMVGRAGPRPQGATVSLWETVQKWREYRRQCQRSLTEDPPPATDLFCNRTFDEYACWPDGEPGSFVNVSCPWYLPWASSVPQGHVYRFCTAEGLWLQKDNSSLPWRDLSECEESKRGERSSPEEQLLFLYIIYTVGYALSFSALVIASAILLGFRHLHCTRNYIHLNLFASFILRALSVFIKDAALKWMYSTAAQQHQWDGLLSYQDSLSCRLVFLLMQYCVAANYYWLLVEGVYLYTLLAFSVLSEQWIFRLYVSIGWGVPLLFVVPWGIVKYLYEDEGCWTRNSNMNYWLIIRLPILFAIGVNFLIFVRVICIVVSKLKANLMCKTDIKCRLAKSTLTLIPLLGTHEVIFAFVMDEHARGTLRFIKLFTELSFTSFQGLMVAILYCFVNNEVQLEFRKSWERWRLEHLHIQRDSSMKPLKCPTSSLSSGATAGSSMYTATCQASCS
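Assay principle: reduced luminescence from a cAMP-responsive reporter in HEK293 cells co-expressing a constitutively active GLP-1R. Conditions: 24 hr compound incubation, 37 deg C, 5% CO2.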
VP16 counter – inhibits Gal4-VP16 luciferase reporter, ROR gamma counter-screen | Drosophila S2 Gal4-VP16 UAS-luciferase, luminescence, 20 h | Potency, µM (series often up to 53.6 µM), actives largely listed as inhibitors | 310,000 compounds, 3.5% hits | AID 2546;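 also: Gal4-VP16 expression switched on by copper sulfate through the metallothionein promoter; nearly all actives have a fitted effect of over 50% in size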
GLP-1R agonist – agonists of human GLP-1 receptor; P43220; HEK293 GLP-1R CRE-luciferase, luminescence, 4-6 h; cells express a hypersensitive GLP-1R form; Potency, µM (highest dose often 45.6 µM), actives largely listed as activators; 380,000 compounds, 0.007% hits; AID 624172
RORg inh – inhibitors of mouse ROR gamma transcriptional activity | Potency, µM (titrated, usually from 53.6 µM), hits mostly inhibitors | P51450 | AID 2551 | Drosophila S2 Gal4-RORgamma UAS-luciferase reporter, 20 h | 310,000 compounds, 5.4% hits; also: nearly all actives have a fitted effect of over 60% in size
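Stable Schneider cell line, Gal4 DNA-binding domain fused to ROR gamma, UAS-luciferase. Cmpd 1 hr RT → CuSO4 700 uM final → 20 hr RT → luciferase reagent 10 min → luminescence.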
HEK293 tox – cytotoxic in the GLP-1 receptor inverse agonist counter-screen; HEK293 cAMP-luciferase reporter cells, luminescence, 24 h; Potency, µM (titrated, usually from 38.3 µM), actives largely listed as inhibitors; 410,000 compounds, 0.13% hits;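 also: loss of luciferase light is scored as toxicity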
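Compound-treated cells are incubated 24 hr at 37 deg C under 5% CO2 after a 12 hour attachment period, then luciferase detection reagent is added and luminescence is measured following 12 min at room temperature; lowered signal indicates toxicity.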
Hits are given with their value; ! = not confirmed by another sample; [ ] = another dose, or the depositor's remark. An excerpt weighted towards active compounds, which were near 5.9% of everything screened. Calls follow the shape of the dose curve; as a rule, active = well fitted curve in the direction sought with a large enough effect; inconclusive = small, poorly fitted or top-dose-only effect, or another doubt; inactive = no such curve, though single readings can be large; an effect the other way counts as inactive or inconclusive.

What do the screens show for `Cc1ccc(NC(=O)c2ccccc2NS(=O)(=O)c2ccc(Cl)s2)cc1`?
GLP-1R inv ag: inconclusive; VP16 counter: 20µM; GLP-1R agonist: inactive; RORg inh: inconclusive; HEK293 tox: inactive[1.53 µM]

What do the screens show for `CC(C)ON(C(C(=O)NO)C(C)C)S(=O)(=O)c1ccc(-c2ccccc2)cc1` (stereo not given)?
VP16 counter: inconclusive; RORg inh: 10µM

What do the screens show for `CC[C@H](C)[C@H](NC(=O)[C@H](N)Cc1ccc(O)cc1)C(=O)N[C@@H](CC(N)=O)C(=O)N[C@@H](CC(C)C)C(=O)N[C@H](C(=O)N[C@@H](C(=O)N[C@@H](CCCN=C(N)N)C(=O)N[C@@H](CCC(N)=O)C(=O)N[C@@H](CCCN=C(N)N)C(=O)N[C@H](Cc1ccc(O)cc1)C(N)=O)[C@@H](C)O)[C@@H](C)CC`?
VP16 counter: inactive; RORg inh: inactive

Results for COCCN(CCOC)c1ncnc2c1c(-c1ccccc1)cn2-c1ccc(C)c(Cl)c1 ?
GLP-1R inv ag: inconclusive; HEK293 tox: inactive

How did Cc1cccc(NC(=S)N/N=C2\CC(C)(C)Oc3ccc(O)cc32)c1 do in these assays?
GLP-1R inv ag: inconclusive; VP16 counter: 3.16µM; GLP-1R agonist: inactive; RORg inh: 4.47µM; HEK293 tox: inconclusive

What do the screens show for `CC(=O)NC(=S)Nc1cccc2ccc(C)nc12`?
GLP-1R inv ag: inactive; VP16 counter: 12.6µM; GLP-1R agonist: inactive; RORg inh: 2.82µM; HEK293 tox: inactive

Results for CC(C(=O)NCCC1=CCCCC1)c1ccc([N+](=O)[O-])cc1 (stereo not given) ?
GLP-1R inv ag: 10µM; VP16 counter: inactive[10 µM]; GLP-1R agonist: inactive; RORg inh: inactive; HEK293 tox: inactive

How did O=C(CSc1nc2c([nH]c3ccccc32)c(=O)n1-c1ccccc1)Nc1ccc(Cl)c(Cl)c1 do in these assays?
GLP-1R inv ag: inactive; HEK293 tox: inactive

Results for CCOC(=O)C(Sc1nnc(-c2ccncc2)o1)C(C)=O (stereo not given) ?
GLP-1R inv ag: inactive; VP16 counter: 4.5µM; GLP-1R agonist: inactive; RORg inh: 5µM; HEK293 tox: inactive

What do the screens show for `Cc1cc(C(F)(F)F)cc(NNC(=O)NC(=O)c2c(F)cccc2Cl)n1`?
GLP-1R inv ag: 11.2µM; VP16 counter: inactive; GLP-1R agonist: inactive; RORg inh: inactive; HEK293 tox: inactive

What do the screens show for `COCCCN(C(=S)Nc1ccc(OC)cc1)C(C)c1ccncc1` (stereo not given)?
GLP-1R inv ag: inactive; VP16 counter: inactive; GLP-1R agonist: inactive; RORg inh: inactive; HEK293 tox: inactive

Results for Cc1ccc(-c2csc(N(CCO)CCCn3c(C(F)(F)F)nc4cc(C(F)(F)F)ccc43)n2)cc1 ?
GLP-1R inv ag: inconclusive; VP16 counter: inconclusive; GLP-1R agonist: inactive; RORg inh: 10µM; HEK293 tox: inactive

What do the screens show for `O=C(CSc1ncc(-c2ccccc2)n1CC1CCCO1)N1CCCCC1` (stereo not given)?
GLP-1R inv ag: inactive; VP16 counter: inactive; GLP-1R agonist: inactive; RORg inh: inactive; HEK293 tox: inactive

How did O=C(Nc1ccccc1N1CCN(c2ccc(F)cc2)CC1)C12CC3CC(CC(C3)C1)C2 do in these assays?
GLP-1R inv ag: inactive; VP16 counter: inactive; GLP-1R agonist: inactive; RORg inh: inactive; HEK293 tox: inactive

How did CC(=O)OC1C[C@]2(C)C(C(C)=O)CCC2C2CCC3=CC(=O)CC[C@@]3(C)C12 (stereo not given in full) do in these assays?
VP16 counter: inactive; RORg inh: inactive

Results for CCOC(=O)c1c(N2C(=O)C3C4C=CC(O4)C3C2=O)sc2c1CCCC2 (stereo not given) ?
GLP-1R inv ag: inconclusive; VP16 counter: 17.8µM; GLP-1R agonist: inactive; RORg inh: inconclusive; HEK293 tox: inactive

How did Brc1ccc(-c2nc3ccc(Br)cn3c2Cc2ccccc2)cc1 do in these assays?
GLP-1R inv ag: inactive; GLP-1R agonist: inactive; HEK293 tox: inactive

Results for Oc1ccc(/C=N/Nc2ccc(C(F)(F)F)cn2)cc1 ?
GLP-1R inv ag: inconclusive; VP16 counter: inconclusive; GLP-1R agonist: inactive; RORg inh: 4.5µM; HEK293 tox: inactive

How did O=C(c1cccc(F)c1)N1CCC2(CC1)CN(C(c1ccccc1)c1ccccc1)C2 do in these assays?
VP16 counter: inactive; RORg inh: inactive

Results for Cc1nn(-c2ccccc2)c(OC(=O)c2ccccc2)c1S(=O)(=O)c1ccccc1 ?
GLP-1R inv ag: inactive; GLP-1R agonist: inactive; HEK293 tox: inactive

Results for COc1ccc(C2C=C(c3ccc(F)cc3)NC(=S)N2)cc1OC (stereo not given) ?
GLP-1R inv ag: inactive; VP16 counter: inconclusive; GLP-1R agonist: inactive; RORg inh: 8.9µM; HEK293 tox: inactive

Results for O=C(N/N=C(\Cc1ncc[nH]1)c1ccccc1)c1ccccc1 ?
VP16 counter: inactive[10 µM]; RORg inh: 11µM

Results for Cc1ccc2nc(C(Cl)(Cl)Cl)nc(N/N=C/c3ccncc3)c2c1 ?
GLP-1R inv ag: inactive; VP16 counter: inactive; GLP-1R agonist: inactive; RORg inh: inactive; HEK293 tox: inactive

What do the screens show for `Cc1ccc(C2NC(=S)NC3=C2C(=O)CCC3)cc1` (stereo not given)?
GLP-1R inv ag: inactive; VP16 counter: inactive; GLP-1R agonist: inactive; RORg inh: inactive; HEK293 tox: inactive

How did CCc1ccc(NC(=O)CN2C(=O)c3ccccc3Sc3ccc(C(=O)N4CCCC4)cc32)cc1 do in these assays?
GLP-1R inv ag: inconclusive; HEK293 tox: inactive

Results for COC(=O)C/C=C\[C@@H](C)[C@@H](/C=N\O[C@@H](C)CN1CCCCc2nc(C)c(C)cc21)OC ?
VP16 counter: inactive[10 µM]; RORg inh: inactive[10 µM]

What do the screens show for `S=C(NC1CCCCC1)NC1CCCCC1`?
VP16 counter: inconclusive; RORg inh: 2.82µM

Results for O=C(c1ccncc1)N1CCC2(CCCN(c3ncccn3)C2)CC1 ?
VP16 counter: inactive; RORg inh: inactive

What do the screens show for `C=CCn1c(-c2cccn(Cc3ccccc3)c2=O)n[nH]c1=S`?
GLP-1R inv ag: inactive; VP16 counter: inactive; GLP-1R agonist: inactive; RORg inh: 11µM; HEK293 tox: inactive

How did CCNc1ccccc1 do in these assays?
VP16 counter: inactive; RORg inh: inactive

What do the screens show for `C=CCn1c(-c2ccccc2[N+](=O)[O-])n[nH]c1=S`?
GLP-1R inv ag: inactive; VP16 counter: inconclusive; GLP-1R agonist: inactive; RORg inh: 3.2µM; HEK293 tox: inactive

What do the screens show for `COc1ccc(-c2nc(CNS(=O)(=O)c3cccc(F)c3)cs2)cc1`?
GLP-1R inv ag: inactive; HEK293 tox: inactive

What do the screens show for `COc1ccc2ccccc2c1/C=N/N1C(=O)CSC1=S`?
GLP-1R inv ag: inactive; VP16 counter: inconclusive; GLP-1R agonist: inactive; RORg inh: 7.9µM; HEK293 tox: inactive

How did O=[N+]([O-])c1cccc(-c2ccc(/C=N/n3c(-c4ccccc4)n[nH]c3=S)o2)c1 do in these assays?
GLP-1R inv ag: inactive; VP16 counter: 10µM; GLP-1R agonist: inactive; RORg inh: inactive; HEK293 tox: inactive
